Data taken from PubChem BioAssay (Tox21).
Where “and” joins values, the source holds several entries; their conditions need not be identical. Equal values may be shown once. Results filed as inconclusive are left out. More than one record can exist for a structure, and the calls need not agree. Calls of active or inactive are those of the source. Unless noted, calls follow the shape of the dose curve; as a rule, active = well fitted curve in the direction sought with a large enough effect in the repeat runs; inconclusive = weak or mixed curves; inactive = no such curve, though single readings can be large; an effect the other way counts as inactive or inconclusive.

Legend:
[1] = target: Estrogen receptor beta (Homo sapiens) (UniProt Q92731); assay: qHTS assay to identify small molecule agonists of the estrogen receptor beta (ER-beta) signaling pathway (AID 1259377; active = well fitted activation curve with a large enough effect in the signal ratio in the repeat runs, not every such curve was filed as active; the % refers to the signal ratio)
Procedure, shortened: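 In HEK293T cells bearing a UAS-beta-lactamase reporter under ER-beta control, DMSO-delivered compounds were incubated for 16 hr at 37C. Activity was detected as fluorescence 2 hours after LiveBLAzer B/G FRET substrate addition.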

[2] = target: Estrogen receptor beta (Homo sapiens) (UniProt Q92731); assay: qHTS assay to identify small molecule antagonists of the estrogen receptor beta (ER-beta) signaling pathway (AID 1259378; active = well fitted inhibition curve with a large enough effect in the signal ratio in the repeat runs, not every such curve was filed as active; the % refers to the signal ratio; also: potency is read from the fitted curve at half-maximal effect)
Procedure, shortened: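 Antagonist mode: compounds added to beta-lactamase reporter HEK293T ER-beta-UAS cells stimulated with E2 (1nM final), 16 hr at 37C. LiveBLAzer B/G FRET substrate, 2 hours room temperature, fluorescence read-out.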

[3] = qHTS assay to identify small molecule agonists of the estrogen receptor beta (ER-beta) signaling pathway - cell viability counter screen (AID 1259380); also: nearly all actives have a fitted effect of over 30% in size; also: potency is read from the fitted curve at half-maximal effect
Procedure, shortened: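 Steps: plate ER-beta-UAS-bla HEK293T cells, rest 6 hr; add compounds in DMSO; incubate 16 hr at 37C, 5% CO2; add FRET substrate 2 hr; add CellTiter-Glo, wait 30 min at room temperature; read luminescence.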

[4] = target: Estrogen receptor (Homo sapiens) (UniProt P03372); assay: qHTS assay to identify small molecule agonists of the estrogen receptor alpha (ER-alpha) signaling pathway in the presence of an antagonist (AID 1259383; calls by dose curve; also: top concentration of the series differs between compounds; nearly all actives have a fitted effect of over 15% in size)
Procedure, shortened: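 Readout was ERE-driven luciferase luminescence in VM7Luc4E2 cells, which express full-length ER-alpha endogenously. Compounds were tested at 15 concentrations for 22hr alongside 10.0nM ICI-182,780 (final concentration).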

[5] = qHTS assay to identify small molecule agonists or antagonists of the thyroid stimulating hormone receptor (TSHR) signaling pathway - wild type cell line counter screen (AID 1259384; calls by dose curve)
Procedure, shortened: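 Counter screen in untransfected Hek293: compounds (15-point titration, triplicate) plus phosphodiesterase inhibitor Ro20-1724 added after 18 h plating; 30 min RT. Intracellular cAMP via competitive d2/cryptate immunoassay, 1 h incubation.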

[6] = target: Thyrotropin receptor (Homo sapiens) (UniProt P16473); assay: qHTS assay to identify small molecule antagonists of the thyroid stimulating hormone receptor (TSHR) signaling pathway (AID 1259385; calls by dose curve; also: nearly all actives have a fitted effect of over 20% in size; also: potency is read from the fitted curve at half-maximal effect)
Procedure, shortened: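 Antagonist mode: compound-treated TSHR-expressing HEK293 cells were stimulated with 1.5 ng/mL TSH (final) in presence of Ro20-1724 for 30 min at RT. HTRF cAMP detection after 1 h; each compound tested at 15 concentrations, triplicate.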

[7] = qHTS assay to identify small molecule agonists of the estrogen receptor alpha (ER-alpha) signaling pathway in the presence of an antagonist - cell viability counter screen (AID 1259386);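 also: cells exposed to compounds for 22 h at 37 °C before the viability read; nearly all actives have a fitted effect of over 30% in size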; also: potency is read from the fitted curve at half-maximal effect
Procedure, shortened: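 In this counter screen, compound effects on VM7Luc4E2 viability were tested in the presence of the antagonist ICI-182,780 at 10.0nM final. Compounds were dosed at 15 concentrations, exposure lasted 22hr, and the CellTiter-Fluor signal was read.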

[8] = target: Progesterone receptor (Homo sapiens) (UniProt P06401); assay: qHTS assay to identify small molecule agonists of the progesterone receptor (PR) signaling pathway (AID 1346784; calls by dose curve; also: nearly all actives have a fitted effect of over 30% in size; also: potency is read from the fitted curve at half-maximal effect)
Procedure, shortened: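 Using charcoal-stripped serum (2%) to limit endogenous steroids, PR-UAS-bla HEK 293T cells received compounds for 16 hr at 37C after 6 hr plating; beta-lactamase FRET fluorescence was recorded following 2 hr substrate loading at room temperature.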

[9] = target: Progesterone receptor (Homo sapiens) (UniProt P06401); assay: qHTS assay to identify small molecule antagonists of the progesterone receptor (PR) signaling pathway (AID 1346795; active = well fitted inhibition curve with a large enough effect in the signal ratio in the repeat runs, not every such curve was filed as active; the % refers to the signal ratio; also: potency is read from the fitted curve at half-maximal effect)
Procedure, shortened: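 Inhibition of R5020-induced (1 nM final) beta-lactamase reporter signal in PR-UAS-bla HEK293T cells was scored by FRET fluorescence after overnight (16 hr) compound treatment.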

[10] = qHTS assay to identify small molecule antagonists of the TGF-beta/Smad signaling pathway - cell viability counter screen (AID 1346824); also: nearly all actives have a fitted effect of over 50% in size
Procedure, shortened: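 Cytotoxicity counter-screen run in the same wells as the beta-lactamase Smad reporter read: CellTiter-Glo luminescence after 30 min at room temperature. HEK 293T SBE-bla cells had 5 hr compound exposure at 37 C with TGF-beta1 (0.25 ng/mL stock).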

[11] = qHTS assay to identify small molecule agonists of the TGF-beta/Smad signaling pathway - cell viability counter screen (AID 1346829); also: top concentration of the series differs between compounds; nearly all actives have a fitted effect of over 45% in size
Procedure, shortened: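 SBE-bla HEK 293T cells plated overnight, compound exposure 5 hr at 37 C. Viability read in the same wells by CellTiter-Glo luminescence after 30 min at room temperature, following the beta-lactamase read.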

[12] = qHTS assay to identify small molecule agonists of the TGF-beta/Smad signaling pathway (AID 1346859; active = well fitted activation curve with a large enough effect in the signal ratio in the repeat runs, not every such curve was filed as active; the % refers to the signal ratio; also: series mostly up to about 77 µM)
Procedure, shortened: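 Stable Smad binding element-beta-lactamase HEK 293T cells; 5 hr compound exposure at 37 C under 5% CO2; 2 hr room-temperature substrate step; fluorescence excited at 405 nm, collected at 460 nm and 530 nm.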

[13] = target: Thyrotropin-releasing hormone receptor (Homo sapiens) (UniProt P34981); assay: qHTS assay to identify small molecule antagonists of the thyrotropin-releasing hormone receptor (TRHR) signaling pathway (AID 1346877; active = well fitted inhibition curve with a large enough effect in the repeat runs, not every such curve was filed as active; also: series mostly up to about 51 µM)
Procedure, shortened: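 Kinetic fluorescence (3 min, 1 s resolution) following stimulation with TRH at 1 nM final; HEK293 cells bearing human TRHR; 5 min compound preincubation at RT; concentration-response over 15 points, triplicates.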

[14] = target: Thyrotropin-releasing hormone receptor (Homo sapiens) (UniProt P34981); assay: qHTS assay to identify small molecule agonists of the thyrotropin-releasing hormone receptor (TRHR) signaling pathway (AID 1346891; calls by dose curve;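 also: HEK293 cells expressing TRHR with calcium dye readout; series mostly up to about 58 µM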)
Procedure, shortened: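 In 1536-format, 1500 TRHR-Hek293 cells per well grew 18 h, took up calcium dye for 2 h at 37 °C, received compound, and were read kinetically; 15-point titrations, triplicates.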

[15] = Human pregnane X receptor (PXR) small molecule agonists, qHTS cell viability counter screen (AID 1346977); also: nearly all actives have a fitted effect of over 50% in size; also: potency is read from the fitted curve at half-maximal effect
Procedure, shortened: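 Readout is CellTiter-Fluor fluorescence from PXR-Luc HepG2 cells. Plated cells rested 5hr, then were treated with compounds for 24hr at 37C and 5% CO2, with reagent present during the last hour.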

[16] = qHTS assay to identify small molecule agonists of the androgen receptor (AR) signaling pathway in the presence of an antagonist - cell viability counter screen (AID 1259379);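 also: MDA-kb2 human breast cancer cells carrying an MMTV luciferase reporter; series mostly up to about 92 µM; nearly all actives have a fitted effect of over 25% in size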
Procedure, shortened: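 Nilutamide-containing (3.0uM final) MDA-kb2 cultures, 3,000 cells/well, were treated with compounds across 15 concentrations. After 16 hr at 37C with no CO2, cell viability was determined by CellTiter-Fluor fluorescence in the luciferase assay wells.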

[17] = qHTS assay to identify small molecule antagonists of the estrogen receptor beta (ER-beta) signaling pathway - cell viability counter screen (AID 1259382); also: nearly all actives have a fitted effect of over 55% in size; also: potency is read from the fitted curve at half-maximal effect
Procedure, shortened: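 Viability is scored by CellTiter-Glo luminescence (30 min, room temperature) in ER-beta-UAS-bla HEK293T wells already read for reporter fluorescence. Compound exposure lasts 16 hr at 37C alongside 1nM 17-beta-estradiol in charcoal-stripped serum medium.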

[18] = qHTS assay to identify small molecule antagonists of the progesterone receptor (PR) signaling pathway - cell viability counter screen (AID 1346798); also: nearly all actives have a fitted effect of over 50% in size; also: potency is read from the fitted curve at half-maximal effect
Procedure, shortened: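 ATP content as viability readout: CellTiter-Glo luminescence, 30 min room temperature, in PR-UAS-bla HEK293T cells after 16 hr compound/R5020 treatment at 37C and 5% CO2.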

[19] = qHTS assay to identify small molecule agonists of the progesterone receptor (PR) signaling pathway - cell viability counter screen (AID 1346799; calls by dose curve; also: nearly all actives have a fitted effect of over 45% in size; also: potency is read from the fitted curve at half-maximal effect)
Procedure, shortened: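 Cytotoxicity in PR-bla HEK293T cells: 16 h compound, 37C; CellTiter-Glo added post-FRET read; luminescence after 30 min RT.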

[20] = target: Androgen receptor (Homo sapiens) (UniProt P10275); assay: qHTS assay to identify small molecule agonists of the androgen receptor (AR) signaling pathway in the presence of an antagonist (AID 1259381; calls by dose curve; also: nearly all actives have a fitted effect of over 15% in size)
Procedure, shortened: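 Reporter-gene luminescence from MDA-kb2 cells exposed 16hr at 37C (0% CO2) to 15-point compound titrations with 3.0uM final nilutamide as AR antagonist.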

Measured: Potency

Sequence of Thyrotropin-releasing hormone receptor (Homo sapiens) (P34981 whole entry, looked up): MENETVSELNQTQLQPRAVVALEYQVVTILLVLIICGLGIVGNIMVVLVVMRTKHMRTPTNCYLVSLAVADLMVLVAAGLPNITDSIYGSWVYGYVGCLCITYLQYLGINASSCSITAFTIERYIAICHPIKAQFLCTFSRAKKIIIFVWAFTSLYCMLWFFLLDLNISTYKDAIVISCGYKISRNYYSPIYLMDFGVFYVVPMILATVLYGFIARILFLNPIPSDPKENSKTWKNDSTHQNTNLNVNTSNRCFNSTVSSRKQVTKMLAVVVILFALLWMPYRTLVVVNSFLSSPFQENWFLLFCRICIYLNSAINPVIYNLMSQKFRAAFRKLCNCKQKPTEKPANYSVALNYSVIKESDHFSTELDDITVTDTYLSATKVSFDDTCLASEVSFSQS
Sequence of Thyrotropin receptor (Homo sapiens) (P16473 whole entry, looked up): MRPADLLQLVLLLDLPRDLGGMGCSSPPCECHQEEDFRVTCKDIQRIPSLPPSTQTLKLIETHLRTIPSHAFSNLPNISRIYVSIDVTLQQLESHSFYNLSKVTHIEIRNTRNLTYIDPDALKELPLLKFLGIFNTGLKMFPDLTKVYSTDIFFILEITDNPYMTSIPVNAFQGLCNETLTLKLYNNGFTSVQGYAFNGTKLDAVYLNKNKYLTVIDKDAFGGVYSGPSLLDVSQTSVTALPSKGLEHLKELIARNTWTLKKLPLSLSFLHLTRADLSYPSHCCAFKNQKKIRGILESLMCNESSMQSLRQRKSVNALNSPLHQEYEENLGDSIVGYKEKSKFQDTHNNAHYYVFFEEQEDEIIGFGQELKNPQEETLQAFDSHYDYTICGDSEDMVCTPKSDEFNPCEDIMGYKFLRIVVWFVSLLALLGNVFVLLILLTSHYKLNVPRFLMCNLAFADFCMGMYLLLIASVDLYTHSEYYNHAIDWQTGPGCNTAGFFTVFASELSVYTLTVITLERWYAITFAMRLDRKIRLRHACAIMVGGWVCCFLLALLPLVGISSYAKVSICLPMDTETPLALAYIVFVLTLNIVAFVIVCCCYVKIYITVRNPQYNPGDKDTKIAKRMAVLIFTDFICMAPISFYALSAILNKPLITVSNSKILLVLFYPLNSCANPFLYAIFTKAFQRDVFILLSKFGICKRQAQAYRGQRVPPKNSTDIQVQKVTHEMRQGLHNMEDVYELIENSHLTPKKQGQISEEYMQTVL
Sequence of Estrogen receptor (Homo sapiens) (P03372 whole entry, looked up): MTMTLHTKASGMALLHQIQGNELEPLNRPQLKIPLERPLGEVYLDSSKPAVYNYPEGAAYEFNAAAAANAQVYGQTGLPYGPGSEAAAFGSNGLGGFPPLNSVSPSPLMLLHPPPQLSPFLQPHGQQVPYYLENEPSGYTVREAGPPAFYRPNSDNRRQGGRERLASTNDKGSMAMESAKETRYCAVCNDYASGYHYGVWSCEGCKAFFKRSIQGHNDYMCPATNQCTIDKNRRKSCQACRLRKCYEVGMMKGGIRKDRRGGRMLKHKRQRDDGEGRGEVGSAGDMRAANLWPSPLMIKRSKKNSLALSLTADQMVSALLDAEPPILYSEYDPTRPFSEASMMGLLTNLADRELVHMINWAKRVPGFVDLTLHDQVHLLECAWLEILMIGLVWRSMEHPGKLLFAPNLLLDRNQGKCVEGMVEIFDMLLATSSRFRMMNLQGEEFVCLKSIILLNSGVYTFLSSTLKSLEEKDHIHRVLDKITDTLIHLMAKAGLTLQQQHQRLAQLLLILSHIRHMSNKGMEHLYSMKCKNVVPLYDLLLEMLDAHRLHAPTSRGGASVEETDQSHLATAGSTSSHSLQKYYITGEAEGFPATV
Sequence of Estrogen receptor beta (Homo sapiens) (Q92731 whole entry, looked up): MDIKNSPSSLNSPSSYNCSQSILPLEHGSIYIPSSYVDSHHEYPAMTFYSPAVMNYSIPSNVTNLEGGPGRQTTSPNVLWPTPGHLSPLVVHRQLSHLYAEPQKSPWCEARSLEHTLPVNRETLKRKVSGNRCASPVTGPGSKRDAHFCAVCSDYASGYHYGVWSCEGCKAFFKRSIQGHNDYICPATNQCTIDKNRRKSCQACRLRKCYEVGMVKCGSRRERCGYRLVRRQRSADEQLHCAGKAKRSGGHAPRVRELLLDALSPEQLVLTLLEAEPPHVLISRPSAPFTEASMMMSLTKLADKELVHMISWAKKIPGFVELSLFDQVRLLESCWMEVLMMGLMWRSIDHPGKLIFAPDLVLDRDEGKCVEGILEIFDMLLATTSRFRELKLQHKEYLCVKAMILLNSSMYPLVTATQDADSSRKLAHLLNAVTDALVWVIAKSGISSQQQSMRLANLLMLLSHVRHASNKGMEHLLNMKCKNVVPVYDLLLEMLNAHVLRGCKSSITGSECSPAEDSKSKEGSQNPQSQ
Sequence of Progesterone receptor (Homo sapiens) (P06401 whole entry, looked up): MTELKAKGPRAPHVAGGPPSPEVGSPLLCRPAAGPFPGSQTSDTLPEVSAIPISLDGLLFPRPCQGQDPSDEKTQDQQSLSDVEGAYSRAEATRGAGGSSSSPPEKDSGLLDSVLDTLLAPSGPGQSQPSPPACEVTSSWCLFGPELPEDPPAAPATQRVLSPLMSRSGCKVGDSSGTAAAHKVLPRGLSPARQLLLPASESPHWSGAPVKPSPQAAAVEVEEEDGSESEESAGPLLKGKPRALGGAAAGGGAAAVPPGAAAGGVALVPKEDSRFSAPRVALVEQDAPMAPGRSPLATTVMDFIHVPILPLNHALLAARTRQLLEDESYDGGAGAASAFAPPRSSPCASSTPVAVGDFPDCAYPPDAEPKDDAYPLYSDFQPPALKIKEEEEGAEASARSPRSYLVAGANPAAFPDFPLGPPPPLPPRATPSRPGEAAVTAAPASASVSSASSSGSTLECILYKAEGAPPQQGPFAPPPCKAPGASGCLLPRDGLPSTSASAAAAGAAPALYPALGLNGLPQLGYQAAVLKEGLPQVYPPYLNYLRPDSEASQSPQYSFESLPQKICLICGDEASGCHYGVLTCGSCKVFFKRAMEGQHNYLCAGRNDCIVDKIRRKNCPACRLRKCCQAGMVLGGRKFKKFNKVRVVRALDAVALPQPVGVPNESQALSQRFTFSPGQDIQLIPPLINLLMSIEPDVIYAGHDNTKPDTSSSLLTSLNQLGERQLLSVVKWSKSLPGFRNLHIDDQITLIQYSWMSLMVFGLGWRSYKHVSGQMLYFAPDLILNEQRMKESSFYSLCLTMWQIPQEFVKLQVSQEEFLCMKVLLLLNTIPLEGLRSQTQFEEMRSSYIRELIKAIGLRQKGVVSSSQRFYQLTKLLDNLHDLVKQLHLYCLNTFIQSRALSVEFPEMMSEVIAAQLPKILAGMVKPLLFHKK
Sequence of Androgen receptor (Homo sapiens) (P10275 whole entry, looked up): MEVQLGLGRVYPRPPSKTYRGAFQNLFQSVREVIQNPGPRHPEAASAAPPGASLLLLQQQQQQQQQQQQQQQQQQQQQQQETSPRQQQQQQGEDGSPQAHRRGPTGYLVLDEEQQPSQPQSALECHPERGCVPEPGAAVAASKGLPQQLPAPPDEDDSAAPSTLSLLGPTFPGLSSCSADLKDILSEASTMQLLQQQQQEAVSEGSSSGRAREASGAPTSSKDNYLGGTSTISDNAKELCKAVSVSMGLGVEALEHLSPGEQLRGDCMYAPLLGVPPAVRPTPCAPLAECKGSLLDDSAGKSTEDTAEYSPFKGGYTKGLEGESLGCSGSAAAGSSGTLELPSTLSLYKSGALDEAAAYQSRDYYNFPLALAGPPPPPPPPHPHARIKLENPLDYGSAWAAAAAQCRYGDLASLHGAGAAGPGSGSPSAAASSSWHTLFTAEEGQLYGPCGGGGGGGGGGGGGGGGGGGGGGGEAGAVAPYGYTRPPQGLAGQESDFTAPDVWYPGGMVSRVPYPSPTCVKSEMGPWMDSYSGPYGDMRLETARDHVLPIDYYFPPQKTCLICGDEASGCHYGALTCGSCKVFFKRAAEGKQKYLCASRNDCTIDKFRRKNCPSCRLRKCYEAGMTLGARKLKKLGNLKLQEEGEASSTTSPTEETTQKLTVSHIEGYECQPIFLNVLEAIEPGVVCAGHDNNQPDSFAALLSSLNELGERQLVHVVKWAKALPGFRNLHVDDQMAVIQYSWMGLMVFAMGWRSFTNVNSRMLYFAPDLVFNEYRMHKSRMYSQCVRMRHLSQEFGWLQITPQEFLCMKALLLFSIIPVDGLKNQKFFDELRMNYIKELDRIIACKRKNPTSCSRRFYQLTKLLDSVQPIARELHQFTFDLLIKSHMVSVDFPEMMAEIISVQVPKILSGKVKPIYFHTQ

CCC/C=C/C=O
not listed: [16] | [17] | [18] | [19] | [20]
inactive: all other assays above

COc1ccc(-c2coc3cc(O)cc(O)c3c2=O)cc1
active: [3] 38.6 µM | [9] 6.11 µM
not listed: [1] | [2] | [4] | [15] | [19] | [20]
inactive: all other assays above

CC(=O)OC(C)C
not listed: [4] | [16] | [18] | [19] | [20]
inactive: all other assays above

OCCNCCO
not listed: [1] | [2] | [19] | [20]
inactive: all other assays above

c1ccc2ncccc2c1
not listed: [1] | [2] | [4] | [10] | [20]
inactive: all other assays above

Cc1ccc(S(=O)(=O)O)cc1C
not listed: [1] | [2] | [4] | [20]
inactive: all other assays above

CC1(C)NC(=O)N(c2ccc([N+](=O)[O-])c(C(F)(F)F)c2)C1=O
active: [9] 17.2 µM and 11.9 µM
not listed: [4] | [16] | [17] | [19] | [20]
inactive: all other assays above

C1CN(SSN2CCOCC2)CCO1
inactive and 48.6 µM (active): [3]
not listed: [1] | [2] | [10] | [12] | [19] | [20]
inactive: all other assays above

C=CC(C)(O)CCC=C(C)C (configuration not stated)
not listed: [4] | [10] | [16] | [19] | [20]
inactive: all other assays above

CC(=O)O[C@]1(C(C)=O)CC[C@H]2[C@@H]3C=C(C)C4=CC(=O)CC[C@]4(C)[C@H]3CC[C@@]21C
inactive: [16] | [3] | [17] | [4] | [5] | [6] | [7] | [9] | [11] | [15]
active: [8] 0.0039 µM

OC[C@H]1O[C@@H]2O[C@H]3[C@H](O)[C@@H](O)[C@@H](O[C@H]4[C@H](O)[C@@H](O)[C@@H](O[C@H]5[C@H](O)[C@@H](O)[C@@H](O[C@H]6[C@H](O)[C@@H](O)[C@@H](O[C@H]7[C@H](O)[C@@H](O)[C@@H](O[C@H]1[C@H](O)[C@H]2O)O[C@@H]7CO)O[C@@H]6CO)O[C@@H]5CO)O[C@@H]4CO)O[C@@H]3CO
inactive and 22.9 µM (active): [9]
not listed: [4] | [16] | [19] | [20]
inactive: all other assays above

CN(C)CCCN1c2ccccc2Sc2ccc(Cl)cc21
active: [2] 30.6 µM and 21.1 µM | [3] 19.3 µM and 16.8 µM | [17] 27.3 µM and 18.8 µM | [6] 26.6 µM | [9] 43.3 µM and 21.1 µM | [18] 27.3 µM and 29.8 µM | [19] 30.6 µM and 23.7 µM | [15] 27.3 µM and 26.6 µM
not listed: [4] | [16] | [20]
inactive: all other assays above

CC1(C)C(C=C(Cl)Cl)C1C(=O)OCc1cccc(Oc2ccccc2)c1 (configuration not stated)
not listed: [1] | [2] | [9] | [17] | [19]
inactive: all other assays above

COC(=O)c1ccc(C)cc1
not listed: [1] | [2] | [4] | [20]
inactive: all other assays above

CCCCCCCC/C=C\CCCCCCCC(=O)O
not listed: [4] | [8] | [9] | [16] | [18] | [19] | [20]
inactive: all other assays above

CC(=O)Oc1c(C)c(C)c2c(c1C)CC[C@@](C)(CCC[C@H](C)CCC[C@H](C)CCCC(C)C)O2
not listed: [1] | [2] | [4] | [10] | [19] | [20]
inactive: all other assays above

Nc1ccc(O)c(N)c1
active: [7] 60.7 µM and 54.5 µM | [15] 44.7 µM
not listed: [4] | [5] | [6] | [16] | [20]
inactive: all other assays above
